Bioassay records: PubChem BioAssay, several laboratories
Rows were chosen to be rich in hits. Some 1.7% of all compounds tested hit in one or more screens of this group.
N-glyco inh – increase of ERlucT glycosylation luciferase signal, primary screen, N-linked glycosylation inhibitor project, D54 ERlucT cells, luminescence, set 2; reporter increase, % at 12.5 µM; AID 588692, 2011; 360,000 compounds, 0.23% hits; D54 ERlucT glycosylation luciferase reporter, 24 h; percent of 100 nM tunicamycin response;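 active = mean luciferase reporter signal, scaled so untreated is 0 and the glycosylation-blocking control 100, at or above a set limit in every replicate; inconclusive = mean reaches the limit but not every replicate does; inactive = mean below the limit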;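 note: luciferase carries N-glycosylation sites so blocking glycosylation raises the light; 0% = median of neutral control wells and 100% = median of 100 nM tunicamycin wells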
ARNT TACC3 PPI – disruptors of ARNT/TACC3 protein interaction, primary screen, biochemical, AlphaScreen, single concentration; Transforming acidic coiled-coil-containing protein 3 (Homo sapiens), Q9Y6A5; AlphaScreen His-ARNT PAS-B/GST-TACC3 binding, luminescence; TACC3 fragment carries E629A point mutation; inhibition, % at 9.99 µM; 390,000 compounds, 0.66% hits; AID 623870, 2012;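 active = mean inhibition of replicates at least 50% and at least half of replicates each reaching 50%; inconclusive = half or more replicates reach 50% but mean below 50%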;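 note: 0% = complete ARNT plus TACC3 wells and 100% = ARNT alone without TACC3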
aDG glyco act – activators of alpha-DG glycosylation, primary screen, uHTS, Pro5-aDG cells, AlphaScreen | alpha-DG glycosylation AlphaScreen (IIH6); 0% Pro5, 100% B10-LARGE cell signal | activation, % at 10 µM | 360,000 compounds, 0.22% hits | AID 624168, 2012;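 active = activation of at least 8% versus controls, or a plate z-score of at least 8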;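 note: Pro5 are CHO cells carrying HIG-tagged alpha-DG that lacks glycosylation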
Cardio protect – cardioprotection against H2O2-induced cell death, primary screen, uHTS, H9c2 cells, ATPLite luminescence. H9c2 cardiomyocytes, H2O2 injury protection, 2 h. protection from H2O2 cell death, % at 20 µM. 360,000 compounds, 0.63% hits. AID 588492, 2011;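 active = compounds giving at least 50% protection of heart cells from peroxide-induced death in the single-dose screen, raw or plate-pattern-corrected value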;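 note: 0% = DMSO wells with peroxide and 100% = DMSO wells without peroxide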
Vif imaging – HIV Vif self-association inhibitors, primary screen, imaging, HEK293T, single point. HEK293T cells, Vif self-association by quenched fluorescence, 24 h. inhibition, % at 7.49 µM. 340,000 compounds, 0.35% hits. AID 602346, 2012; in the data active = inhibition above about 50%, passing the limit was not always enough; inconclusive = no clear call, values can overlap the other calls; inactive = below about 31%
aDG conf – alpha-DG glycosylation enhancers, retest, confirmation, single concentration, Pro5-aDG cells; 600 compounds, 17% hits; IIH6 AlphaLISA; scaled to LARGE-overexpressing B10 cells as 100%; activation, % at 10 µM (by protocol); shares compounds with aDG glyco act; AID 651671, 2012;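 active = activation of at least 7% in one or more replicates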;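 note: cells exposed to compound for two days before detection; 0% = DMSO-treated Pro5 cells and 100% = DMSO-treated B10-LARGE cells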
* = called active by the depositor; ? = inconclusive; . = no result given.

SMILES	N-glyco inh	ARNT TACC3 PPI	aDG glyco act	Cardio protect	Vif imaging	aDG conf
O=C(C[C@H]1CC[C@@H]2[C@H](COC[C@@H](O)CN2Cc2cc(F)ccc2F)O1)NCc1ccc(Cl)cc1	.	5	.	.	.	.
COc1ccc(CNCc2cc3c(C(C)(C)C)nn(-c4ccccc4)c3[nH]c2=O)cc1	1	3	0	18	.	.
O=C(CC1SC(=Nc2ccccc2)N(CCO)C1=O)Nc1ccccc1 (configuration not stated)	1	24	0	-8	-1	.
CCCCc1c(-c2ccc(OC)c(OC)c2)ncn1CCc1ccccc1OC	.	.	14*	.	.	0
COC(=O)c1ccc(NC(=O)c2cc(-c3ccncc3)nc3ccccc23)cc1	13	4	0	11	14	.
COc1cccc(S(=O)(=O)N[C@@H]2CC[C@@H](CC(=O)NCc3ccccc3)O[C@H]2CO)c1	.	3	.	.	.	.
Cc1ccc(N(CC(=O)NC(C)c2ccccc2)S(=O)(=O)c2c(C)n[nH]c2C)cc1 (configuration not stated)	5	-3	5.6*	0	12	0
CS(=O)(=O)c1ccc(Nc2nc(C(N)Cc3ccc(Cl)cc3)cs2)cc1 (configuration not stated)	-2	.	24*	-7	1	11*
C(=N\Nc1nc2ccccc2[nH]1)/c1ccc2c(c1)OCO2	-8	5	1	3	-1	.
CCc1ccccc1NC(=O)CSc1nc2ccccc2nc1N1CCOCC1	-2	-6	13*	18	.	-1
O=C(NCC1CCCO1)C1CCN(C2CCN(C(=O)CC3CCCC3)CC2)CC1 (configuration not stated)	1	2	3.7*	-6	.	0
CN1/C(=C\C(=O)c2ccco2)C(C)(C)c2ccccc21	-3	0	4.3*	-20	-14	0
Cc1ccc(N(Cc2cc3ccc(C)cc3[nH]c2=O)C(=O)c2ccco2)c(C)c1	-4	-5	2.4*	-6	-9	1
C[C@H]1CN([C@@H](C)CO)C(=O)c2cccc(NC(=O)c3cnccn3)c2O[C@@H]1CN(C)C(=O)Nc1cccc2ccccc12	.	-8	.	.	.	.
Cc1csc2ncnc(NCCc3ccccn3)c12	-2	-1	10*	-30	0	2
C[C@H](CO)N1C[C@H](C)[C@H](CN(C)Cc2ccc(C(=O)O)cc2)Oc2ccc(NC(=O)CCC(F)(F)F)cc2C1=O	.	-1	.	.	.	.
Cc1cc(CNC(=O)COc2cc(F)ccc2[N+](=O)[O-])c2ccccc2n1	3	-4	8.2*	-16	9	-1
COc1ccc(CN(C)C[C@H]2Oc3ccc(NC(=O)c4ccncc4)cc3CC(=O)N([C@@H](C)CO)C[C@@H]2C)cc1	.	-8	.	.	.	.
CCC(C(=O)NCc1ccco1)N(C(=O)CNS(=O)(=O)c1ccc(F)cc1)c1ccccc1F (configuration not stated)	0	-2	3.5*	0	-5	-1
C[C@@H]1CCCCO[C@@H](CN(C)C(=O)Nc2ccc3c(c2)OCO3)[C@H](C)CN([C@H](C)CO)C(=O)c2cc(NS(C)(=O)=O)ccc2O1	.	7	.	.	.	.
CCOC(=O)N1CCN(S(=O)(=O)c2ccc(C(=O)Nc3sc4c(c3C(N)=O)CCN(CC)C4)cc2)CC1	-10	3	86*	3	9	0
Cc1ccccc1Cn1ccc(NC(=O)CCSc2nc(-c3ccco3)cc(C(F)(F)F)n2)n1	3	-9	0	-4	4	.
c1ccc2cc(-c3cc4ccccn4c3)ccc2c1	2	0	5.2*	-7	1	0
CO[C@@H]1CN(C)C(=O)c2cc(NC(=O)C3CCCCC3)ccc2OC[C@H](C)N(Cc2nccs2)C[C@@H]1C	.	4	.	.	.	.
C[C@H](CO)N1C[C@H](C)[C@H](CN(C)CC2CC2)OCCCC[C@H](C)Oc2ccc(NS(=O)(=O)c3ccc(F)cc3)cc2C1=O	.	-4	.	.	.	.
SMILES	N-glyco inh	ARNT TACC3 PPI	aDG glyco act	Cardio protect	Vif imaging	aDG conf
COc1ccc(C2N=C(c3ccccc3)NO2)cc1OC (configuration not stated)	-2	10	2.8*	-6	-2	0
CCCC(O)(c1ccccc1)C(CN1CCOCC1)c1ccccc1 (configuration not stated)	-3	-2	0	-4	.	.
CN(C)c1nc(Oc2ccc(=O)n(C)n2)nc(N2CCOCC2)n1	4	-3	6.9*	-2	5	0
COc1ccc(-c2cc(-c3ccc(F)cc3)nc(N3CCN(C)CC3)n2)cc1	4	-10	15*	-23	6	0
COc1cccc(S(=O)(=O)N[C@H]2CC[C@@H](CCN)O[C@@H]2CO)c1	.	3	.	.	.	.
CC(C)(C)OC(=O)C[C@@H]1C/C=C\C[C@@H](CC(=O)N(CCO)Cc2ccccc2)C(=O)NC[C@@H](c2ccccc2)OC1=O	3	-5	0	16	1	.
CCCS(=O)(=O)c1c(S(=O)(=O)CCC)c2c(C)cccn2c1C(N)=O	0	-1	0	3	-9	.
COc1cccc(-c2cnc3c(c2)C(=O)N([C@@H](C)CO)C[C@H](C)[C@@H](CN(C)Cc2ccncc2)O3)c1	.	-15	.	.	.	.
COc1ccc(S(=O)(=O)Nc2ccc3c(c2)C(=O)N([C@H](C)CO)C[C@H](C)[C@H](CN(C)C(=O)CCCN(C)C)OCCCC[C@@H](C)O3)cc1	.	-8	.	.	.	.
CO[C@H]1CN(C)C(=O)c2ccc(NS(=O)(=O)c3cn(C)cn3)cc2OC[C@@H](C)N(CCC(F)(F)F)C[C@H]1C	.	-4	.	.	.	.
CCN(CC)CCn1c(=N)n(CC(=O)c2ccc(C)cc2)c2ccccc21	-2	1	3.8*	-4	-29	11*
C[C@@H]1CN([C@@H](C)CO)C(=O)c2cc(NC(=O)Nc3ccccc3)ccc2O[C@@H]1CN(C)Cc1ccc(Oc2ccccc2)cc1	.	-6	.	.	.	.
O=C(C[C@@H]1CC[C@@H](NC(=O)c2cccnc2)[C@@H](CO)O1)NCCN1CCCCC1	.	-7	.	.	.	.
C[C@@H]1CN([C@H](C)CO)C(=O)c2cccc(NS(=O)(=O)c3cccs3)c2O[C@@H]1CN(C)C(=O)Nc1ccc2c(c1)OCO2	.	-4	.	.	.	.
C=CCNC(=S)NNC(=O)CCC(O)CCCCC (configuration not stated)	-2	5	8.4*	5	-7	2
COc1ccc(Cc2nc(-c3ccc(NC(=O)c4cccnc4)cc3)no2)cc1	-1	-7	7.5*	-10	1	6.7*
O=C(c1cc(COc2c(F)cccc2F)on1)N1CCC(c2ccncc2)CC1	-6	-4	9.2*	-22	-5	0
COc1ccc(C(=O)NCc2c(C)oc(C)c2C(=O)O)cc1	3	-2	0	2	2	.
Cc1ccc(C2(c3noc(CN4CCC(c5ccncc5)CC4)n3)CCCC2)cc1	-7	.	6.0*	-10	-6	0
